Laboratory results as given in PubChem BioAssay (NCATS).
Unmarked numbers belong to inactive results. Calls of active or inactive are those of the source. The call rests on the fitted dose curve; in most records, active means well fitted curve in the direction sought with a large enough effect; inconclusive means small, poorly fitted or top-dose-only effect, or another doubt; inactive means no such curve, though single readings can be large or run the other way.

target: Hexokinase-4 (Homo sapiens) + Glucokinase regulatory protein (Homo sapiens) (UniProt P35557+Q14397); test: qHTS assay for inhibitors of recombinant human GCK-GKRP interaction: ADP-Glo assay (AID 743206); conditions: ADP-Glo luminescence, 60 min, 0% = vehicle-only wells with enzyme present; series mostly up to 76.9 µM; activity, positive = activation: at the top concentration;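 further: plate controls were DMSO plus enzyme for no effect and no enzyme for full effect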
How it was run: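 Pin-transferred compounds meet a 15 nM GST-GCK/15 nM FLAG-GKRP/2 uM S6P mix (dispense concentrations). ATP is then added to 0.4 mM final with 5 mM glucose, and the reaction runs 60 min at room temperature. ADP is quantified luminescently.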

Sequence of Hexokinase-4 (Homo sapiens) + Glucokinase regulatory protein (Homo sapiens) (P35557 whole entry, looked up): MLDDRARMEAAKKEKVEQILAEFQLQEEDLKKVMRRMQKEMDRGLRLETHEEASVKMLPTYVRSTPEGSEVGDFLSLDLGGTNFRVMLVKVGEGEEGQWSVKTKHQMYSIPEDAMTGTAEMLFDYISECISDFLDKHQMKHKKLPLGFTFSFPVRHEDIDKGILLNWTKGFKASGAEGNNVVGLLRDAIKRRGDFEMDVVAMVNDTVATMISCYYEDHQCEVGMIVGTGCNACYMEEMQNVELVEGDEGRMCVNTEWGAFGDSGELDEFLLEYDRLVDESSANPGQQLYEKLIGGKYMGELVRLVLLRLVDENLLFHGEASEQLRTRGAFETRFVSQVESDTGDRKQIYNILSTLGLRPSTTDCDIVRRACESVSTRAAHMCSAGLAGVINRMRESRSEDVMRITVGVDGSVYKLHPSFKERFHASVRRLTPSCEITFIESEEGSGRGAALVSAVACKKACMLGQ
Sequence of Hexokinase-4 (Homo sapiens) + Glucokinase regulatory protein (Homo sapiens) (Q14397 whole entry, looked up): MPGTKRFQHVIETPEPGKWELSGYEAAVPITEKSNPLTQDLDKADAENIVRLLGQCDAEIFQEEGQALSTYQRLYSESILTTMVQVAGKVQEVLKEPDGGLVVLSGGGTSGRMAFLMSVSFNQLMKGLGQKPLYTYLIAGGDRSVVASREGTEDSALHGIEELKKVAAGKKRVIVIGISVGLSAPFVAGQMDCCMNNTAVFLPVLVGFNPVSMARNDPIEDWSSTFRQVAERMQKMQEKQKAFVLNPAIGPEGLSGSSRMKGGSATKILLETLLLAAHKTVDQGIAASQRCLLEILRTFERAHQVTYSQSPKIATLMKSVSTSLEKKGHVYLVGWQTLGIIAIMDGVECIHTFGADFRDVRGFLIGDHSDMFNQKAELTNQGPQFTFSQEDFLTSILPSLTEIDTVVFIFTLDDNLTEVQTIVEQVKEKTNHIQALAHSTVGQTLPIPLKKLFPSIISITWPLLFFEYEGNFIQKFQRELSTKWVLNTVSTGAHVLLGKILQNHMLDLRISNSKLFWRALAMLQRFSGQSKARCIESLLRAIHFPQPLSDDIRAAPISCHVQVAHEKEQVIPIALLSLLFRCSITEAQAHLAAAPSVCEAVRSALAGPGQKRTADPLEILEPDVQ

For `CC(C)NC[C@H](O)c1ccc(O)c(O)c1`, the outcome was “inactive”.
In the case of `CC(C)(C)[C@]1(O)CCN2C[C@H]3c4ccccc4CCc4cccc(c43)[C@@H]2C1`, the outcome is reported as “inactive”.
With `CC(C)(C)c1onc(OCP(=O)(O)O)c1CC(N)C(=O)O` (stereo not drawn) the outcome was “inactive”.

Compared with `CCCn1cnc2c1c(=O)n(CCCCC(C)=O)c(=O)n2C`, `CC(C)C(=O)c1c(C(C)C)nn2ccccc12` is lower in “activity, positive = activation” value: 2.04% for the first, 1.3% for the second.

First: Nc1cc(=O)[nH]c(N)n1
Second: CCN(CC)CCNC(=O)c1cc(Cl)c(N)cc1OC
The “activity, positive = activation” value of the first is lower: 0.788% for the first, 2.48% for the second.

Compared with `NC(=O)c1ncn([C@@H]2O[C@H](CO)[C@@H](O)[C@H]2O)n1`, `Nc1ncnc2c1ncn2[C@@H]1O[C@H](CO)[C@@H](O)[C@H]1O` is lower in “activity, positive = activation” value: 4.4% for the first, 3.13% for the second.

Going from `CC(C)(C(=O)O)c1ccc(C(O)CCCN2CCC(C(O)(c3ccccc3)c3ccccc3)CC2)cc1` (stereo not drawn) to `CC(C(O)c1ccc(O)cc1)N1CCC(Cc2ccccc2)CC1` (stereo not drawn), the “activity, positive = activation” value falls from 4.22% to 2.42%.

Going from `CC[C@H]1CN2CCc3cc(OC)c(OC)cc3[C@@H]2C[C@@H]1C[C@H]1NCCc2cc(OC)c(OC)cc21` to `CSc1ccc2c(c1)C(N1CCN(C)CC1)Cc1ccccc1S2` (stereo not drawn), the “activity, positive = activation” value rises from -1.69% to 5.89%.

Compared with `C[C@](N)(Cc1ccc(O)cc1)C(=O)O`, `CNCC(O)c1ccc(O)c(O)c1` (stereo not drawn) is lower in “activity, positive = activation” value: 2.99% for the first, 2.58% for the second.

Going from `CCCCCCCCCCCCCCCC(=O)NCCO` to `OCc1cc(C(O)CNCCCCCCOCCCCc2ccccc2)ccc1O` (stereo not drawn), the “activity, positive = activation” value falls from 4.02% to -1.25%.

Compared with `CCN(CC)CCOC(=O)C1(C2CCCCC2)CCCCC1`, `CC(=O)OCC(=O)[C@@]1(O)CC[C@H]2[C@@H]3CCC4=CC(=O)CC[C@]4(C)[C@H]3C(=O)C[C@@]21C` is lower in “activity, positive = activation” value: 4.86% for the first, 1.77% for the second.

First: CCN(CC)C(C)CN1c2ccccc2Sc2ccccc21 (stereo not drawn)
Second: CC(CN(C)C)CN1c2ccccc2CCc2ccccc21 (stereo not drawn)
The “activity, positive = activation” value of the first is lower: -1.66% for the first, 2.71% for the second.

Compared with `Cc1cc(N)c2ccccc2[n+]1CCCCCCCCCC[n+]1c(C)cc(N)c2ccccc21`, `CNCCCC1c2ccccc2C=Cc2ccccc21` is higher in “activity, positive = activation” value: -13.2% for the first, -1.72% for the second.

Compared with `CC1=C(CC(=O)O)c2cc(F)ccc2/C1=C\c1ccc(S(C)=O)cc1` (stereo not drawn), `CC1=C(CC(=O)O)c2cc(F)ccc2/C1=C\c1ccc(S(C)(=O)=O)cc1` is lower in “activity, positive = activation” value: 1.42% for the first, -2.67% for the second.

First: COC(=O)C1=C(C)NC(C)=C(C(=O)OC)C1c1ccccc1[N+](=O)[O-]
Second: COCCOC(=O)C1=C(C)NC(C)=C(C(=O)OC/C=C/c2ccccc2)C1c1cccc([N+](=O)[O-])c1 (stereo not drawn)
The “activity, positive = activation” value of the first is higher: 3.53% for the first, 2.04% for the second.

First: C#CCN(C)Cc1ccccc1
Second: CN(C)CC[C@@H](c1ccc(Cl)cc1)c1ccccn1
The “activity, positive = activation” value of the first is lower: -0.0478% for the first, 4.83% for the second.

First: C=Cc1c(C)c2cc3[nH]c(cc4nc(cc5nc(cc1[nH]2)C(C)=C5CCC(=O)O)C(CCC(=O)O)=C4C)c(C)c3C=C
Second: CCN(CC)CCCC(C)Nc1c2ccc(Cl)cc2nc2ccc(OC)cc12 (stereo not drawn)
The “activity, positive = activation” value of the first is higher: 9.86% for the first, 1.29% for the second.

Compared with `N=c1c[n+](N2CCOCC2)[n-]o1`, `NC1CCN(c2cccc(Cl)n2)CC1` is lower in “activity, positive = activation” value: 2.51% for the first, -1.04% for the second.

Compared with `CNCCC(Oc1ccc(C(F)(F)F)cc1)c1ccccc1` (stereo not drawn), `CN1CCN(C2Cc3ccccc3Sc3ccc(Cl)cc32)CC1` (stereo not drawn) is lower in “activity, positive = activation” value: -2% for the first, -2.73% for the second.

Compared with `NC(N)=NCCC[C@H](N)C(=O)O`, `OCCN1CCN(CCCN2c3ccccc3Sc3ccc(Cl)cc32)CC1` is lower in “activity, positive = activation” value: -0.675% for the first, -0.968% for the second.

For `O=C1N=C(O)CN1/N=C/c1ccc(-c2ccc([N+](=O)[O-])cc2)o1`, the “activity, positive = activation” value was 4.1%.
